In the supplement of paper PMC6555819:

The sequences below were run on VDR homodimer (NR concentration 270 nM) (assay: PBM binding z-score (relative to random genomic background probes); higher = stronger binding; sequences stand for … in GC…GCGATTGACAGCGTAGAATGAAGG).
Outline: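 For binding z-scores, the reference was random background probes on custom Agilent 4×180K protein-binding microarrays. These arrays were incubated 1 h with ligand-free nuclear receptor dimers in PBS pH 7.4, 2% milk, 0.02% Triton X-100, 1 mM DTT, 0.2 mg/mL BSA and 0.4 mg/ml salmon testes DNA. Fluorescence was scanned after antibody detection of each partner (one per run) and regression-normalized.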
Work on TATACAGGGTCAAAGGCCAGTGTACGAATGTCGA yielded a PBM binding z-score of 2.75. Work on AGAACGAGGGCACTCTGAGTTGATAGCAGAGTAG yielded a PBM binding z-score of 1.73. With CCTAGTTGGTCAGGCGGTCACACACCGGATATGA the PBM binding z-score was 0.3. CCTCGGAGGACAACAGGAGGTCAGAGCAGCCAGA showed a PBM binding z-score of 1.14. GCAGACAGGTGAAACGTAGGTAACTCAGGGTGGC showed a PBM binding z-score of -0.684. With GATACAGGGTCAGTTAGAGGCCAGAGTATGGAAA the PBM binding z-score was 1.51. CGAACTAGGTCATCCAGGGCAGTGAATACATTGA gave a PBM binding z-score of 2.25. Work on TCTCGGAGGACACTAAGGTCAGAGCTTTCCAGAG yielded a PBM binding z-score of 2.73. CAAACTAGGTCAAGAGGGCAAAGTCCGCTTCCCG gave a PBM binding z-score of 1.78. In the case of GCATATAGGTAATACAAGGAGAAAGTCCGATTGT, the PBM binding z-score is reported as -0.234. With TCTTGTAGATCATCAGGTTAAGAAAGCTGGCCAA the PBM binding z-score was 0.0246. Work on CTCGAAATGTCGGTTGAGGTGAGTATACGGATAA yielded a PBM binding z-score of 0.263. In the case of AGAATGAGGTGACCAAAGATCAGGGAAACGCTTG, the PBM binding z-score is reported as -0.347. TCATACAGGTGAAGGTAACTCAGGTACGCAGTCG gave a PBM binding z-score of 0.668. ACAAACAGGTGATGAAGGTAACTCAGGCTATCAT gave a PBM binding z-score of 0.203. ATACCAAGGTGATCGTGAGGTCGTTCATACTAAC gave a PBM binding z-score of 3.68. In the case of ATCGCAAGGTCGAAGGTGAGTATACCCACCCGAA, the PBM binding z-score is reported as 0.489. For CATACAGGGTCAGCTAGGCTAGAGTAGGGACGGC, the PBM binding z-score was 1.04. CCGAGTTGGTCAGGAGGTCACACACCGGATATGA showed a PBM binding z-score of 3.09. CCGACTGGGGTAAAGGTTACCATACTCAGTACGA showed a PBM binding z-score of 0.207. TCTTGTAGCTCAAGCAGGTTAAGAAAGCCTGAGT gave a PBM binding z-score of -0.763. CAAACTAGGTCAAAGGTCGAAGTCGAGCCAACCA showed a PBM binding z-score of 1.73. Work on CAAACTAGGTCACAGAGGTCACAGTCCGTGCGTA yielded a PBM binding z-score of 6.14. For GGAGACAGGTGAAACGCAGGTAACTCAGGGTGGC, the PBM binding z-score was -0.609. CCTATTAGTTGATCATAAGGGCAACCGAAGCTCG was tested, and the PBM binding z-score was 1.1. GGAACGAGGGCATTTGAGTTGATAGCATGGCGAT showed a PBM binding z-score of 3.57. GCTTACGGGTCATAGGTTATAGCATGAATAGAAT was tested, and the PBM binding z-score was 0.952. TCTTGTAGATCAAGCAGGTTAAGGAAGCCTGAGT was tested, and the PBM binding z-score was 0.166. With CCAAGTTGGTCAAGGTCACACACGCTATAGGTAC the PBM binding z-score was 4.56. CCTAACAGGCCAATCTGGGTCACTCAAGGCTTGA showed a PBM binding z-score of 0.191. GCTAGCAGGCCATTTGGTTCACTCAATGACGGGC showed a PBM binding z-score of 1.2. Sequence ACTCGGAGGACAAAGGTCAGAGCAACGCCAGTGA has a PBM binding z-score of 1.14. ATCTCTAGGTAAAGATAGATCAGTGAATGCAAAT was tested, and the PBM binding z-score was -0.0693. In the case of AGAATGAGGTTACCAAAGATCACGGAAACGCTTG, the PBM binding z-score is reported as 0.151. With TCAAATAGGTAATACAGGTGAAAGTCGGCATCTA the PBM binding z-score was 0.0898. CCGACTGGGGCAAAGGATACCATACTCAGTACGA was tested, and the PBM binding z-score was -0.406. CTCGTAAGGTCGGTTGAGGTGAGTATACGGATAA gave a PBM binding z-score of 0.937. GCGATTGGGGCATCAGCAGGTTACCATAACTTAA was tested, and the PBM binding z-score was -0.374. ATCTCTAGGTAAGACTCAGGTCAGTGAAGAACGC showed a PBM binding z-score of 0.803. Sequence TCATATAGGTAAACAGGTGGAAGTCCGTAAGTTA has a PBM binding z-score of 0.154.
